From PubChem BioAssay (NCATS) come the findings set out here.

Values joined by “and” are separate entries in the source; they are usually repeats but may differ in a detail not shown here. Equal entries are not always repeated. Values without a mark were called inactive. Results filed as inconclusive are left out. Active and inactive are the calls of the source. Unless noted, calls follow the shape of the dose curve; as a rule, active = well fitted curve in the direction sought with a large enough effect; inconclusive = small, poorly fitted or top-dose-only effect, or another doubt; inactive = no such curve, though single readings can be large; an effect the other way counts as inactive or inconclusive.

The nature of assay [1]: Drug repurposing screens with cells derived from glioblastoma tumor samples (AID 1345199). Also: nearly all actives have a fitted effect of over 40% in size. Also: potency is read from the fitted curve at half-maximal effect. As to activity, negative = cell killing: % is scaled to controls: 0 for no effect and ±100 for the full control effect. Particulars: GBM patient neurospheres viability, ATP luminescence, 48 h. The gist of the method:
(§1)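 Four patient lines of CD133+ GBM neurospheres were screened at several concentrations; hits were retested in those lines plus three slower-growing GBM lines, using 48-hour treatment and ATP-based viability.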

Another assay deals with astro (control astrocytes). The description is as above. Particulars: viability, ATP luminescence, 48 h; series mostly up to 45.9 µM. Put shortly:
as §1

Assay [2] has as its target Nuclear receptor subfamily 1 group I member 2 (Rattus norvegicus) (UniProt Q9R1A7). The assay can be described thus: qHTS assay for small molecule activators of the rat pregnane X receptor (rPXR) signaling pathway (AID 651751; call rule not given here; also: 0% is about no effect). As to conditions: rPXR reporter cells, luciferase (One-Glo), 24 h.
Assay [3] in a line: qHTS assay for small molecule activators of the human pregnane X receptor (PXR) signaling pathway (AID 720659; call rule not given here; also: 0% is about no effect). Particulars: DPX-2 HepG2 CYP3A4-luciferase, 24 h; series mostly up to 92.3 µM. (In general: Quantitative high-throughput screening tests each substance at several concentrations.)
Assay [4] can be described thus: qHTS assay to identify inhibitors of the type 1 interferon - major histocompatibility complex class I in skeletal muscle: Counter screen cell viability and HiBit confirmation (AID 1347412). Also: % is scaled to controls: 0 for no effect and ±100 for the full control effect; nearly all actives have a fitted effect of over 60% in size. As to conditions: iHSKM muscle cells + IFN-b, HiBiT or CellTiter-Glo, 24 h; Potency: HiBiT; Viability, at 45.9 µM (top of the series). The gist of the method:
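HLA-B*08:01–HiBiT knock-in immortalized human myoblasts (C25cl48) stimulated with 4.0 ng/ml human IFN-beta and dosed with compound in a 12-point 1:3 titration (top final 46 uM). After 24 hrs at 37 C, HiBiT lytic luminescence or CellTiter Glo ATP read out.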

Setting [5] is: at 45.9 µM (top of the series), tumour line B.
Where [6] appears, read: at 45.9 µM (top of the series), tumour line D.
The mark [7] stands for this setting: at 46 µM (top of the series), tumour line A.
Setting [8] is: at 46.1 µM (top of the series), tumour line C.
Setting [9] is: at 20 µM (top of the series), tumour line C.
Setting [10] is: at 21.2 µM (top of the series), tumour line B.
[11] abbreviates: at 21.2 µM (top of the series), tumour line D.
Where [12] appears, read: at 21.3 µM (top of the series), tumour line A.

Sequence of Nuclear receptor subfamily 1 group I member 2 (Rattus norvegicus) (Q9R1A7 whole entry, looked up): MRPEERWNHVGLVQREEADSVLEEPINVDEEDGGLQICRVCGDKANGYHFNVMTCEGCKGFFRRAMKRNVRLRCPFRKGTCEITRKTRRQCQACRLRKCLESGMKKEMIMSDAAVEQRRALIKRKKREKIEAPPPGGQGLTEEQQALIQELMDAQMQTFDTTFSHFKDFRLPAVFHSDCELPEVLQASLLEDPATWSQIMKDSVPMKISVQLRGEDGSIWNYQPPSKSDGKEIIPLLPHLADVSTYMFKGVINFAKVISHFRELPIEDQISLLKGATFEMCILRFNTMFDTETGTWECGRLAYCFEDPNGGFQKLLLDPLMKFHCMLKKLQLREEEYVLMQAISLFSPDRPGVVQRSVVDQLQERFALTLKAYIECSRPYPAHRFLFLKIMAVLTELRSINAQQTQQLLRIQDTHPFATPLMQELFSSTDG

Turning to `CCCN(CCC)S(=O)(=O)c1ccc(C(=O)O)cc1`, the activity, negative = cell killing in assay [1] (setting [5]) is -5.41%; in assay [1] (setting [6]), 6.49%; in assay [1] (setting [7]) it was -4.85%; in assay [1] (setting [8]), -7.91%. Besides, the Potency entry with astro is “inactive”. For the same compound, in assay [2], the max response was 7.36% and 2.17%. Besides, the compound was called inactive in assay [3].

Consider `Cc1c(-c2ccccc2)oc2c(C(=O)OCCN3CCCCC3)cccc2c1=O`, for which the activity, negative = cell killing in assay [1] (setting [9]) is 10.4%; in assay [1] (setting [10]) it was -10.2%; in assay [1] (setting [11]), -18.3%; in assay [1] (setting [12]), -8.03%. The Potency result with astro was “inactive”.

For `CCN[C@@H]1C[C@H](N)[C@@H](OC2OC(CN)=CCC2N)[C@H](O)[C@H]1O[C@H]1OC[C@](C)(O)[C@H](NC)[C@H]1O` (stereo not given in full), the activity, negative = cell killing in assay [1] (setting [5]) is -4.35%; in assay [1] (setting [6]) it was 14.1%; in assay [1] (setting [7]), -22.3%; in assay [1] (setting [8]), -13.2%. In the assay with astro, the Potency result is “inactive”.

`CCCCCCCCCCCCCC(=O)OC(C)C`: the activity, negative = cell killing in assay [1] (setting [5]) is 8.22%; in assay [1] (setting [6]) it was -15.3%; in assay [1] (setting [7]), -17.4%; in assay [1] (setting [8]) it was 3.73%. Further, the Potency entry in the assay with astro is “inactive”. In addition, the max response in assay [2] was 2.24%. Further, in assay [3], the call was inactive.

For the compound `O=C(O)CCc1nc2ccccc2[nH]1`, the activity, negative = cell killing is -11.4% in assay [1] (setting [5]), 5.36% in assay [1] (setting [6]), -40.1% in assay [1] (setting [7]) and -13.5% in assay [1] (setting [8]). Moreover, the Potency result in the assay with astro was “inactive”.

In the case of `CCC1NC(=O)c2cc(S(N)(=O)=O)c(Cl)cc2N1` (stereo not given), the activity, negative = cell killing in assay [1] (setting [9]) is -6.38%; in assay [1] (setting [10]), -2.62%; in assay [1] (setting [11]) it was -14.7%; in assay [1] (setting [12]), -12.3%. Besides, the Potency result in the assay with astro is “inactive”.

In the case of `CCCCCCCCCCCCCCCC(=O)O`, the activity, negative = cell killing in assay [1] (setting [5]) is -2.37%; in assay [1] (setting [6]), 1.78%; in assay [1] (setting [7]), -27.9%; in assay [1] (setting [8]) it was 2.94%. Also, the max response in assay [2] was -0.866%. Further, the result in assay [3] was inactive.

With `Cn1c(=O)c2[nH]c(Br)nc2n(C)c1=O`, the figures for the activity, negative = cell killing in assay [1] (setting [5]), in assay [1] (setting [6]) and in assay [1] (setting [8]) were -10.3%, -8.55% and -9.05%, respectively. Besides, the Potency entry with astro is “inactive”.

In the case of `CC1=C(C(=O)O)N2C(=O)[C@@H](NC(=O)[C@H](N)c3ccccc3)[C@H]2SC1`, the activity, negative = cell killing in assay [1] (setting [5]) is -0.246%; in assay [1] (setting [6]), -6.88%; in assay [1] (setting [7]), -19.6%; in assay [1] (setting [8]) it was -1.45%. The Potency entry (in the assay on astro; in assay [4]) was “inactive” each time.

For the compound `C[N+]1(C)CCC(=C(c2ccccc2)c2ccccc2)CC1`, the activity, negative = cell killing was 3.13% in assay [1] (setting [9]), -8.97% in assay [1] (setting [10]) and 4.56% in assay [1] (setting [11]). In addition, the Potency result in the assay with astro was “inactive”.

`CCc1oc2ccccc2c1C(=O)c1cc(Br)c(O)c(Br)c1`: the activity, negative = cell killing in assay [1] (setting [7]) is -39.6%; in assay [1] (setting [8]) it was -6.19%. Besides, the Potency is 35.5 µM (active) in assay [1] (tumour line D) and 28.2 µM (active) in the assay with astro.

`Cc1cc2c(OCC(CNC(C)(C)C)OC(=O)c3ccccc3)cccc2[nH]1` (stereo not given): the activity, negative = cell killing in assay [1] (setting [5]) is -19.3%; in assay [1] (setting [6]), -5.62%; in assay [1] (setting [8]) it was -10.8%. In addition, the Potency result with astro was “inactive”.

Consider `OC[C@H]1O[C@@H]2O[C@H]3[C@H](O)[C@@H](O)[C@@H](O[C@H]4[C@H](O)[C@@H](O)[C@@H](O[C@H]5[C@H](O)[C@@H](O)[C@@H](O[C@H]6[C@H](O)[C@@H](O)[C@@H](O[C@H]7[C@H](O)[C@@H](O)[C@@H](O[C@H]8[C@H](O)[C@@H](O)[C@@H](O[C@H]1[C@H](O)[C@H]2O)O[C@@H]8CO)O[C@@H]7CO)O[C@@H]6CO)O[C@@H]5CO)O[C@@H]4CO)O[C@@H]3CO`, for which the activity, negative = cell killing was -11.6% in assay [1] (setting [5]), 5.3% in assay [1] (setting [6]), -16.2% in assay [1] (setting [7]) and -14.8% in assay [1] (setting [8]). In addition, in the assay with astro, the Potency result was “inactive”. Also, the max response in assay [2] is -1.43%. In addition, in assay [3], the compound was classed as inactive.

As for `CC(C)(C)NC[C@H](O)COc1cccc2c1CCCC2=O`, the activity, negative = cell killing was 5.11% in assay [1] (setting [9]), -13.9% in assay [1] (setting [10]), -6.37% in assay [1] (setting [11]) and -24.3% in assay [1] (setting [12]). Further, the Potency result in the assay on astro was “inactive”.

With `CCO[C@@H]1O[C@H](C(COCc2ccccc2)OCc2ccccc2)[C@H](OCc2ccccc2)[C@H]1O` (stereo not given in full), the results for the activity, negative = cell killing in assay [1] (setting [9]), in assay [1] (setting [10]) and in assay [1] (setting [11]) were -1.34%, -8.94% and -23.7%, respectively. Moreover, in assay [1] (tumour line A), the Potency was 14.1 µM (active). The Potency result with astro is “inactive”.

Consider `NC(=O)c1ccccc1O`, for which the activity, negative = cell killing in assay [1] (setting [5]) was -6.32%; in assay [1] (setting [6]), 0.802%; in assay [1] (setting [7]), -27.6%; in assay [1] (setting [8]) it was 4.05%. Also, in assay [2], the max response is -4.39%. The call in assay [3] was inactive.

In the case of `CCN(CC)CCNC(=O)COc1ccc(OC)cc1`, the activity, negative = cell killing in assay [1] (setting [5]) was -17.2%; in assay [1] (setting [6]) it was -10.2%; in assay [1] (setting [7]), -59%; in assay [1] (setting [8]), -17.2%. In addition, the Potency result in the assay with astro is “inactive”.

For the compound `NS(=O)(=O)Cc1noc2ccccc12`, the activity, negative = cell killing in assay [1] (setting [5]) is -12.5%; in assay [1] (setting [6]) it was -13.1%; in assay [1] (setting [8]), 1.44%. Besides, the Potency entry in the assay on astro was “inactive”.

Regarding `COc1ccc(C(Cl)=C(c2ccc(OC)cc2)c2ccc(OC)cc2)cc1`, the results for the activity, negative = cell killing in assay [1] (setting [5]) and in assay [1] (setting [8]) were -6.95% and 2.89%, respectively. Also, the Potency in assay [1] (tumour line A) is 11.2 µM (active). For the same compound, in the assay with astro, the Potency entry was “inactive”.

Take `Cc1ccccc1OCC(O)CO` (stereo not given): the activity, negative = cell killing in assay [1] (setting [5]) is -8.02%; in assay [1] (setting [6]), -9.22%; in assay [1] (setting [8]), -19.6%. In the assay with astro, the Potency entry is “inactive”.

With `CCN(CC)CCOC(=O)C1(c2ccccc2)CCCC1`, the activity, negative = cell killing in assay [1] (setting [5]) is -21.1%; in assay [1] (setting [6]), -19.5%; in assay [1] (setting [8]) it was -29.4%. In addition, the Potency entry in the assay on astro is “inactive”.

For `Cc1cccc(C)c1NC(=O)c1ccccc1C(=O)O`, the activity, negative = cell killing in assay [1] (setting [5]) was -1.45%; in assay [1] (setting [6]) it was -18.5%; in assay [1] (setting [8]), -17.8%. The Potency entry in the assay on astro is “inactive”.
